# Rows were chosen to be rich in hits. Some 2.3% of all compounds tested hit in one or more screens of this group.
# beta cell repl: inducers of MIN6 beta-cell proliferation, primary screen, ATP luminescence, uHTS. proliferation, % at 10 µM. MIN6 cells proliferation, ATPlite luminescence, 48 h; cells starved in 0.2% serum; 100% = growth in 10% serum. hit rate 0.29% among 330,000. AID 2380, 2010;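 active = compounds whose signal lies at least 3.5 SD above the mean of all wells on their plate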;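 also: 0% = DMSO-treated cells in low-serum medium and 100% = 10% serum control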
# aDG glyco act: activators of alpha-DG glycosylation, primary screen, uHTS, Pro5-aDG cells, AlphaScreen | hit rate 0.22% among 360,000 | activation, % at 10 µM | alpha-DG glycosylation AlphaScreen (IIH6); 0% Pro5, 100% B10-LARGE cell signal | AID 624168, 2012;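 active = activation of at least 8% versus controls, or a plate z-score of at least 8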;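 also: Pro5 are CHO cells carrying HIG-tagged alpha-DG that lacks glycosylation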
# m-calpain inh: inhibitors of pig calpain II, primary screen, biochemical, fluorogenic peptide substrate, 1536-well | purified calpain II, 30 min | inhibition, % at 16 µM | hit rate 0.37% among 220,000 | AID 1236, 2008;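 active = inhibition above about 50%, limit read from the data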
# TAG inh: inhibitors of triacylglycerol accumulation, primary screen, cell-based, uHTS, fluorescence, H9c2; H9c2 cells, Nile Red lipid (TAG) fluorescence; cells loaded with 200 µM oleic acid; hit rate 0.66% among 230,000; inhibition, % at 12.5 µM; AID 651582, 2012;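 active = pattern-corrected inhibition of lipid staining of at least 50% with the nuclear-stain viability signal not falling by more than 50%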;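 also: 0% = DMSO wells and 100% = triacsin C control wells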
# H9c2 protect: cardioprotection against H2O2-induced cell death, primary screen, uHTS, H9c2 cells, ATPLite luminescence | protection from H2O2 cell death, % at 20 µM | hit rate 0.63% among 360,000 | H9c2 cardiomyocytes, H2O2 injury protection, 2 h | AID 588492, 2011;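 active = compounds giving at least 50% protection of heart cells from peroxide-induced death in the single-dose screen, raw or plate-pattern-corrected value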;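 also: 0% = DMSO wells with peroxide and 100% = DMSO wells without peroxide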
# FAS TE block: FAS thioesterase domain inhibitors, primary screen, biochemical, fluorescence intensity, uHTS; Fatty acid synthase (Homo sapiens), P49327; recombinant FAS-TE, OMFH fluorogenic substrate, fluorescence endpoint; inhibition, % at 15 µM; hit rate 0.67% among 360,000;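 active = compounds whose normalised, plate-corrected inhibition of enzyme fluorescence in the single-dose primary screen is 50% or more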;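 also: 0% = DMSO with enzyme and 100% = substrate without enzyme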
# aDG glyco conf: alpha-DG glycosylation enhancers, retest, confirmation, single concentration, Pro5-aDG cells; hit rate 17% among 600; activation, % at 10 µM (by protocol); shares compounds with aDG glyco act; AID 651671, 2012; IIH6 AlphaLISA; scaled to LARGE-overexpressing B10 cells as 100%;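 active = activation of at least 7% in one or more replicates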;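 also: cells exposed to compound for two days before detection; 0% = DMSO-treated Pro5 cells and 100% = DMSO-treated B10-LARGE cells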
# H9c2 TAG conf: triacylglycerol accumulation inhibitors, retest, confirmation, cell-based, single concentration, Nile Red fluorescence, H9c2; shares compounds with TAG inh; H9c2 lipid accumulation; cells loaded with 200 µM oleic acid; inhibition, % at 12.5 µM; hit rate 71% among 990; AID 651629, 2012;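 active = mean inhibition across replicates of 40% or more; inactive = mean inhibition below 40%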;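 also: plate controls were DMSO only wells for no effect and Triacsin C treated wells for full effect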
# * = called active by the depositor; i = inactive; / = no result given.
SMILES,beta cell repl,aDG glyco act,m-calpain inh,TAG inh,H9c2 protect,FAS TE block,aDG glyco conf,others
COc1ccc(S(=O)(=O)N2CCCCC2c2cc(C(=O)Nc3ccccc3)no2)cc1 (centres undefined),/,-0.3,/,136.0,-5.4,4.0,/,
COc1cccc(-c2nc3nc(C)cc(C)n3c2NCc2ccccc2)c1,/,5.3*,/,/,/,3.8,1.2,
CC1=CC(=O)C(C(C)=Nc2ccccc2Cl)C(=O)O1 (centres undefined),-3.6,0.0,14.0,1.4,2.0,-1.0,/,
O=C1CCCCC1CCc1ccncc1 (centres undefined),/,0.0,/,-9.3,0.2,-2.6,/,
CC(=O)c1c(C)[nH]c(C(=O)N2CCc3ccccc32)c1C,-0.3,-0.2,0.0,-10.4,7.4,2.8,/,
CCOC(=O)c1ccc(P(=O)(c2ccccc2)c2ccccc2)cc1,1.7,0.1,/,/,2.0,-6.2,/,
CC(=O)c1ccc(N2CCN(C(=O)Nc3ccc(C(C)C)cc3)CC2)cc1,-2.4,7.4*,-20.4,-9.3,-18.4,6.5,6.8*,
COc1ccccc1OCC(=O)NCC1CCCN(C(=O)c2cccc(C)c2)C1 (centres undefined),/,-0.2,/,-3.3,-0.2,-9.1,/,
COc1cc(-c2ccc(NC(=O)CN3CCC(C)CC3)c(OC)c2)ccc1NC(=O)CN1CCC(C)CC1,/,18.3*,24.4,/,-6.8,23.7,4.0*,
Cc1onc(-c2c(F)cccc2Cl)c1C(=O)NCc1ccc(S(N)(=O)=O)cc1,2.2,-0.2,/,-12.9,3.3,-6.3,/,
COc1ccc(-c2cc(C3CCN(c4ccc(C(C)=O)cc4[N+](=O)[O-])CC3)[nH]n2)cc1,-5.6,10.4*,-14.0,19.4,-18.6,22.0,4.4,
CCOC(=O)c1sc2nc(CSc3ccccc3)nc(NCCN(C)C)c2c1C,-6.8,8.4*,-10.5,52.1*,14.6,2.2,2.2,H9c2 TAG conf=61.6*
c1ccc2c(-c3cc(C4CCNCC4)[nH]n3)cccc2c1,-2.6,13.9*,23.0,24.8,13.7,-1.9,6.4*,
O=C1c2ccccc2C(Nc2ccc(S(=O)(=O)N3CCOCC3)cc2)N1c1cccnc1 (centres undefined),-0.8,10.2*,14.4,4.0,4.5,-6.2,0.0,
Cc1onc(-c2ccccc2)c1C(=O)NC(=S)NNC(=O)c1ccc(O)cc1,0.0,0.7,-2.2,/,33.7,-4.7,/,
COC(=O)[C@]12CCCCC=C1N(CCC1=CCCCC1)C(=O)[C@H](CC(=O)NCCc1ccccc1OC)C2,/,0.0,/,/,/,13.4,/,
CCOC(=O)c1cnc(SCC(=O)Nc2cc(OC)ccc2OC)nc1N,-1.8,6.7*,-11.3,-27.4,-33.5,-0.4,0.1,
CCOC1=C2CN(S(=O)(=O)c3ccc(C)cc3)C(c3ccc(C)cc3)CC2N(S(=O)(=O)c2ccc(C)cc2)C(c2ccccc2)C1 (centres undefined),/,1.8,/,/,/,/,/,
O=C(Cc1ccc(NC(=O)C2CCN(C(=O)C3CCC3)CC2)cc1)Nc1cccc(C(=O)N2CCCC2)c1,/,-0.2,/,-4.5,-1.5,-8.3,/,
COc1ccccc1CCNCc1ccc(OC)c(OCc2ccccc2)c1,-5.5,5.6*,-3.0,/,-15.4,-10.8,1.7,
CCc1ccc(S(=O)(=O)NCc2ccc(C(=O)NCCN(Cc3ccccc3)C(C)C)cc2)cc1,/,4.5*,/,-2.6,-28.1,9.8,2.1,
Cc1nn(CC(=O)NCCCN2CCCC2)c(=O)c2nn(-c3ccccc3)c(C)c12,-4.3,0.4,/,/,4.1,-6.9,/,
CCc1nnc(NS(=O)(=O)c2ccc(NC(=O)c3cccc([N+](=O)[O-])c3)cc2)s1,2.2,-0.5,/,/,4.8,-8.7,/,
Cn1c(=O)c2[nH]c(NN=Cc3ccc(F)cc3)nc2n(C)c1=O,/,-0.4,/,11.5,20.2,-2.2,/,
Cc1cc2ncc(S(=O)(=O)c3ccccc3)c(N)n2n1,-3.1,6.3*,-9.7,-11.5,1.9,-1.8,0.7,
SMILES,beta cell repl,aDG glyco act,m-calpain inh,TAG inh,H9c2 protect,FAS TE block,aDG glyco conf,others
COc1cccc(-c2nc(-c3ccc(NC(=O)Cc4ccccc4OC)cc3)no2)c1,/,0.4,-4.4,50.7*,1.2,24.9,/,H9c2 TAG conf=55.1*
CCOC(=O)c1c[nH]c2nc(C)ccc2c1=O,1.3,-0.3,-8.4,13.1,23.7,-9.9,/,
O=C(NNC(=O)C1CC(=O)N(c2ccc3c(c2)OCCO3)C1)c1ccc(F)cc1 (centres undefined),-1.7,3.3*,/,2.9,6.5,-9.6,0.2,
O=C(C[C@@H]1C[C@@H]2c3cc(NS(=O)(=O)c4ccc(F)cc4)ccc3O[C@@H]2[C@H](CO)O1)N1CCc2ccccc2C1,/,-0.1,/,2.8,12.1,0.0,/,
OC[C@@H]1CN(Cc2ccc(-c3ccccc3)cc2)C[C@H](n2cnc3c(NC4CCC4)ncnc32)O1,/,7.6*,/,16.3,-9.5,8.1,1.7,
CCCC[n+]1ccn(C2=C([O-])c3ccccc3C(=O)/C2=N\S(=O)(=O)c2ccc(Br)cc2)c1,-4.4,10.7*,11.9,/,-26.7,11.3,13.4*,
Cc1ccc(S(=O)(=O)N2[C@@H](CO)CO[C@H]2CC(=O)c2ccccc2)cc1,/,-0.3,/,/,/,/,/,
COc1ccccc1-c1sc2ccccc2c1-c1cnc(N2CCOCC2)nc1,/,4.3,/,/,/,17.2,/,
COC(=O)C1C2CC3c4[nH]c5cc(OC)ccc5c4CCN3CC2CC(OC(=O)CC(C)=O)C1OC (centres undefined),/,0.0,/,-5.1,11.3,-23.1,/,
Cn1nnnc1Sc1ncnc2scc(-c3cc4ccccc4o3)c12,-6.8,-0.7,/,93.9,-17.0,36.9,/,
CCc1ccc(-c2n[nH]c(=O)c3ccccc23)cc1,-0.2,0.1,/,/,24.3,-2.1,/,
COc1ccc(NC(=O)C2CC(=O)N=C(N)S2)cc1 (centres undefined),-1.7,11.6*,-40.1,-5.5,0.7,-4.6,-0.9,
CC12CCC(C(NC(=S)NN)C1=O)C2(C)C (centres undefined),/,26.6*,/,5.9,-2.8,-5.2,0.4,
Cc1c(C(=O)NCc2cccc(Cl)c2)sc(=O)n1Cc1cccc(F)c1,/,6.8*,/,-7.1,-3.2,29.4,0.3,
COc1cc(-c2cnc3c(NC=O)cc(-c4ccccc4)cn23)cc(OC)c1OC,/,-0.3,/,45.4,31.4,5.8,/,

# Compound activity deposited in PubChem by several laboratories.
